In ChEMBL document CHEMBL4513216, “Probing the Open Global Health Chemical Diversity Library for Multistage-Active Starting Points for Next-Generation Antimalarials” (ACS Infect Dis, 2020):
The campaign covered roughly 68,000 compounds. About 2,700 (4%) showed an effect of 50% or more. Many of the other results were omitted from the sample, so strong results are more common in it than they were.

The compounds below were run on Plasmodium berghei (assay: Screen against P. berghei liver stage (PbLuc), transformed with Luciferase, at 2uM). Settings: tested at 2 uM.
Type: functional, HepG2
`Cc1nc(C)c(CC(=O)N2CCC(c3ccn4nccc4n3)CC2)s1` was tested, and the INHIBITION was 3.58%. Compound `Cc1nc(-c2ccccc2)n(CC(=O)NCC(C)C)n1` has an INHIBITION of 26.4%. In the case of `CCC(=O)N1CCC2(CC1)CC(CC(N)=O)c1ccc(F)cc12` (centres undefined), the INHIBITION is reported as -10.13%. For `CC(Nc1ccn(Cc2ccccn2)n1)C(=O)NC(C)(C)C` (centres undefined), the INHIBITION was -48.1%. `COC(=O)C1CCCN1C(=O)c1ccc(Br)cc1F` (centres undefined) was tested, and the INHIBITION was 61.96%. Work on `O=C(NCCNS(=O)(=O)c1cccc(Cl)c1)C1CCCO1` (centres undefined) yielded an INHIBITION of 1.27%. Work on `COc1ccc(CNCc2ccnc(N3CCOCC3)c2)cc1OC` yielded an INHIBITION of 62.13%. `Cc1cc(C)n(C2CCCN(C(=O)c3ccc(N(C)C)nc3)C2)n1` (centres undefined) showed an INHIBITION of -35.65%. For `CN(C)c1ccc(NC(=O)NCc2ccccn2)cn1`, the INHIBITION was 17.39%. Compound `c1nc(N2CCCC(Cn3cncn3)C2)c2sccc2n1` (centres undefined) has an INHIBITION of 68.24%. `Cc1cnc(N2CCC3(CCN(CC4CCCC4)C3=O)CC2)nc1` gave an INHIBITION of 45.28%. Compound `O=C(CCn1cccn1)N1C[C@H]2CC[C@@H](C1)N(Cc1ccccn1)C2=O` has an INHIBITION of -19.54%. For `CNC(=O)C1(c2cnccn2)CCCN1C(=O)c1ccccn1` (centres undefined), the INHIBITION was -3.55%. `COc1cccc(OCC(=O)NS(=O)(=O)c2ccc(Br)s2)c1` was tested, and the INHIBITION was -4.22%. With `CNC(=O)CC1CCN(C(=O)NCc2coc3ccccc23)CC1` the INHIBITION was 53.81%. In the case of `Cc1cc(NC(=O)C(C)Cn2cc(Br)cn2)no1` (centres undefined), the INHIBITION is reported as 0.55%. `O=C(NCC(=O)N1CCCC1)c1nc(Cc2c(Cl)cccc2Cl)no1` gave an INHIBITION of 57.4%. `Clc1ccc(C2(CNC3=NCCN3)CCCC2)cc1` was tested, and the INHIBITION was 6.85%. `COc1ccc(-c2csc(-c3cccc(C(=O)O)c3)n2)cc1OC` was tested, and the INHIBITION was -60.47%. `CCc1nc(C)c(-c2nccn2CC2CC(=O)N(CC)C2)[nH]1` (centres undefined) gave an INHIBITION of -5.65%. With `Cn1c(-c2cc3n(n2)CCCN(CC(=O)O)C3)nc2ccccc21` the INHIBITION was -15.71%. `Cc1ccc2[nH]c(=O)cc(C(=O)N[C@@H]3C[C@@H](CO)N(C)C3)c2c1` gave an INHIBITION of 10.75%. `COc1ccc(CNC[C@H]2COCc3nc4cccnc4n32)cn1` was tested, and the INHIBITION was -8.63%. With `CCn1c(C)cc(C(=O)N2CCC(Nc3ccc(C)nn3)CC2)c1C` the INHIBITION was 13.88%. `CCN(Cc1ccc2c(c1)OCCO2)S(=O)(=O)N(C)C(C)C` gave an INHIBITION of 63.95%. `COc1ccc(CC(=O)NCC(O)c2sccc2C)cc1OC` (centres undefined) gave an INHIBITION of 55.52%. With `Cc1cc(C)c(CNC(=O)c2ccc3c(c2)CCC3)c(=O)[nH]1` the INHIBITION was 58.52%. `CNC(=O)CN1CCOCC12CCN(CCc1ccccc1)CC2` was tested, and the INHIBITION was 53.08%. In the case of `CC1CCC(O)(CSc2nnnn2C)CC1` (centres undefined), the INHIBITION is reported as 4.91%. For `Cc1nc(C(=O)N2CCCCC2)nn1-c1ccccc1Cl`, the INHIBITION was 60.09%. Work on `COCC(=O)N1CC[C@H]2C[C@H](c3nc(C)no3)O[C@@H]2C1` yielded an INHIBITION of -1.81%. With `CN1CCCC1CCNC(=O)c1ccccc1-n1cc(CN)cn1` (centres undefined) the INHIBITION was -10.49%. Work on `CC(C)NC(=O)[C@@H]1CC[C@@H]2[C@@H](CCN2Cc2cn(C)c3ccccc23)O1` yielded an INHIBITION of 29.43%. With `Clc1cnccc1N1CCC(OC2CCOCC2)CC1` the INHIBITION was -76.37%. With `CCN(Cc1ccc2c(c1)OCCO2)C(=O)NCc1cc[nH]n1` the INHIBITION was 21.31%. Work on `CCc1ncc2c(n1)CN(CC(=O)Nc1nncs1)CC2` yielded an INHIBITION of 21.12%. `CCN1CCN(S(=O)(=O)N2CCc3ccccc3C2)[C@H]2CS(=O)(=O)C[C@H]21` showed an INHIBITION of 25.37%. In the case of `Cc1nc(CC(=O)N2CCc3nnc(N(C)C)cc3C2)cs1`, the INHIBITION is reported as 1.6%. With `CCC(=O)NC1CCCN(C(=O)Nc2cc(-c3ccccc3)on2)C1` (centres undefined) the INHIBITION was 80.45%. In the case of `Cc1nc(CN)cc(N2CCC(O)(c3ccc(Cl)cc3)CC2)n1`, the INHIBITION is reported as 59.94%. `Cc1cc(NC(=O)NC2CCCc3c2cnn3CCO)n(C)n1` (centres undefined) gave an INHIBITION of 32.55%. Compound `FC1(F)CCN(Cc2cccnc2)CC12CCN(c1ccccc1)C2` (centres undefined) has an INHIBITION of 31.41%. `O=c1cc(N2CCCC2)cnn1CC(F)F` gave an INHIBITION of 18.81%. `CSc1ccc(C(=O)C2CCCN(C(=O)CCn3cncn3)C2)cc1` (centres undefined) showed an INHIBITION of 55.25%. Compound `CCOCC1CN(CC2CC2)Cc2nn(C)cc21` (centres undefined) has an INHIBITION of 4.99%. `Cc1cc(C(=O)Nc2cc(C3CC3)n[nH]2)c2c(C)nn(C)c2n1` gave an INHIBITION of 40.99%. With `CCc1csc(C2CCCN(C(=O)c3ccc(=O)n(CC)n3)C2)n1` (centres undefined) the INHIBITION was 60.09%. `Cc1cc(CNCC2Cn3nnc(C)c3CO2)oc1C` (centres undefined) was tested, and the INHIBITION was 26.42%. `Cc1cccc(-c2nccnc2C2CCN(C)CC2)c1C` was tested, and the INHIBITION was -25.17%. With `CN(Cc1ccccn1)C(=O)[C@]12COC[C@H]1CN(Cc1cnn(C)c1)C2` the INHIBITION was 0.3%. With `CNC(=O)c1csc(-c2cccnc2)n1` the INHIBITION was 30.63%. `CCc1ccc(CNC(=O)CCNc2ncccn2)s1` showed an INHIBITION of -18.99%. Compound `O=C(NC1CC1)N1C[C@H]2CN(c3ccccc3)C(=O)[C@H]2C1` has an INHIBITION of -0.9%. For `CCCN(CCc1ccccn1)C(=O)CCc1cnn(C)c1`, the INHIBITION was -46.85%. Work on `CC(C)c1noc(-c2ccc(NC(=O)NCC(O)C(C)C)cc2)n1` (centres undefined) yielded an INHIBITION of -10.44%. `Cc1nc(C(=O)N2CC[C@@]3(C[C@H](NS(C)(=O)=O)CCO3)C2)cs1` gave an INHIBITION of 60.79%. Work on `CCOc1ccc(CN(C)C(=O)NC(C)c2nncn2C)cc1` (centres undefined) yielded an INHIBITION of -27.75%. In the case of `CC(=O)N1C[C@@H](F)[C@@H](OCc2nc3ccc(C#N)cc3[nH]2)C1`, the INHIBITION is reported as 36.99%. `Cc1ccc(N2CCCC(N(C)Cc3cc(C)on3)C2)nn1` (centres undefined) was tested, and the INHIBITION was -1.21%. Work on `Cc1cccc(C(=O)Nc2cccc3c2CCCC3)n1` yielded an INHIBITION of -25.13%. Compound `O=C(NCCc1ccsc1)c1ccoc1` has an INHIBITION of 52.08%. In the case of `COc1ccc(OCc2cc(C(=O)N3CCC(O)CC3)n[nH]2)c(Cl)c1`, the INHIBITION is reported as 8.57%. `CCc1noc(C(C)N(C)CC(=O)Nc2ccc(Br)cc2C)n1` (centres undefined) was tested, and the INHIBITION was 53.57%. `CC(=O)Nc1nc(C2CCN(C(=O)C3CCC3)CC2)cs1` gave an INHIBITION of -49.56%. `CCN(CCn1cccn1)Cc1nc(-c2cccc(C)c2)oc1C` was tested, and the INHIBITION was 65.76%. `CN1CC2(CCN(C(=O)c3[nH]cnc3-c3ccccc3)C2)OC1=O` (centres undefined) was tested, and the INHIBITION was 14.96%. Compound `CC(C)Oc1ncnc2c1CCN(c1cc(C(F)(F)F)ncn1)CC2` has an INHIBITION of 20.86%. `O=C(CN1CCC2(CCCN(CCO)C2=O)C1)NCCc1ccccc1` (centres undefined) showed an INHIBITION of -27.89%. With `O=C(CCCn1cncn1)N1CCC2(CCCN(CC3CC3)C2=O)C1` (centres undefined) the INHIBITION was 23.19%. With `CNC(=O)c1cccnc1N1CCN(Cc2ccccc2)C(CCO)C1` (centres undefined) the INHIBITION was -4.52%. In the case of `CC(c1ccco1)N(C(=O)c1cccc(C#N)c1)C1CC1` (centres undefined), the INHIBITION is reported as 32.93%. In the case of `CN(CC(=O)Nc1cccnc1)CC1CCCN1c1cccnn1` (centres undefined), the INHIBITION is reported as 45.48%. `CN1C(=O)Cc2cc(-c3csc(CCN4CCOC4=O)n3)ccc21` showed an INHIBITION of -35.62%. With `CNS(=O)(=O)c1cccc(CNc2ncccn2)c1` the INHIBITION was -18.94%. With `Cc1ccc(-c2nc(CN3CC(n4nc(C)cc4C)C3)no2)cc1` the INHIBITION was 31.55%. Compound `Cc1c(C(C)NCC2CCCC2)cnn1-c1ccc(F)cc1F` (centres undefined) has an INHIBITION of 10.05%. Compound `Cn1cc(C2COC3(CCN(C(=O)Cn4cccn4)CC3)C2)cn1` (centres undefined) has an INHIBITION of 12.36%. Compound `CCOCC1CN(Cc2ccncc2)Cc2nn(C)cc21` (centres undefined) has an INHIBITION of 7.26%. Compound `FC(F)(F)c1n[nH]c2c1CN(Cc1cn3ccccc3n1)CC2` has an INHIBITION of -7.14%. For `CCS(=O)(=O)N1CCN(c2cc(-n3cnc(C)c3C)nc(C)n2)CC1`, the INHIBITION was 61.28%. In the case of `CC(C(=O)Nc1ccnn1C(C)C)N1CCc2nn(C)c(=O)cc2C1` (centres undefined), the INHIBITION is reported as -15.38%. `COCC(=O)N1CC[C@H]2C[C@H](c3nnc(C4CC4)o3)O[C@@H]2C1` showed an INHIBITION of 50.61%. Work on `CC1CCN(C(=O)CN2CC(c3nc(C4CC4)no3)C2)CC1` yielded an INHIBITION of 12.57%. `COc1ccc(-n2ccc(CNCc3cccc(OC)c3)n2)cc1` showed an INHIBITION of 28.75%. `O=C(CC1CC1)N1CCC2(CC1)CN(c1ncccn1)CCO2` showed an INHIBITION of -26.24%. In the case of `CC(=O)N(Cc1ncc(C)o1)C1CCN(CCc2ccncc2)C1` (centres undefined), the INHIBITION is reported as -23.45%. With `CCOCCC1(CNC(=O)c2ccc(C)nc2)CCCC1` the INHIBITION was -9.5%. `Cc1nc(C2CCCN(C(=O)c3c[nH]c(C(C)C)n3)C2)no1` (centres undefined) showed an INHIBITION of 13.3%. In the case of `Cc1ccc(N2CC[C@H]3CN(C(=O)c4ccn(C)n4)C[C@H]3C2)nn1`, the INHIBITION is reported as -32.66%. Work on `O=C1COC2(COCCN(Cc3cccnc3)C2)CN1c1ccccc1` (centres undefined) yielded an INHIBITION of -43.73%. `COCCN1CCC2(CC1)CN(C(=O)c1cccs1)CCO2` was tested, and the INHIBITION was 57.31%. In the case of `Cc1cc(C(=O)NCCC(=O)N2CCCc3ccccc32)no1`, the INHIBITION is reported as 12.39%. Work on `CCN(CC)S(=O)(=O)N1C[C@@H](O)[C@H](Oc2cccc(F)c2)C1` yielded an INHIBITION of 16.01%. `Cc1nc(Nc2ccccn2)cc(N2CCN(S(C)(=O)=O)CC2)n1` gave an INHIBITION of 18.99%. Work on `Cc1cc(C(=O)N2CCc3nc(C4CCCN4)ncc3C2)cs1` (centres undefined) yielded an INHIBITION of 40.31%. For `CCC(=O)Nc1nnc(CCOc2ccc(OC)cc2)s1`, the INHIBITION was -14.16%. `COCC1CC2(CCN(Cc3cccc(C#N)c3)CC2)CN1C(C)C` (centres undefined) was tested, and the INHIBITION was -52.61%. For `CC(NC(=O)NCCCN1CCc2ccccc2C1)c1nncn1C` (centres undefined), the INHIBITION was 10.53%. `N[C@H]1CN(CCOc2ccc(F)cc2)C[C@@H]1C1CC1` showed an INHIBITION of 55.85%. `Cc1cc(CN2CCc3nc(C(C)C)nc(O)c3CC2)c(C)s1` gave an INHIBITION of 23.7%. For `Cc1cnn(CC2CCCN2Cc2coc(-c3ccc(F)cc3)n2)c1` (centres undefined), the INHIBITION was 7.8%. For `COCCC(=O)Nc1cnn(COc2ccc(F)cc2Cl)c1`, the INHIBITION was -17.37%. Work on `CCc1ccc(C2CC(=O)Nc3cc(NS(C)(=O)=O)ccc32)o1` (centres undefined) yielded an INHIBITION of -24.85%. In the case of `CN(Cc1ccco1)Cc1cnc2n1CCN(S(C)(=O)=O)CC2`, the INHIBITION is reported as 9.1%.
